In the library only some 5.3% were active in any assay of this set; here they are far more common.
Measles CPE: protection of cells from measles virus. Measles virus-infected cells, CPE protection, absorbance. protection (pct of control), % at 4 µM. 140,000 tested, 1.5% active. AID 841; in the data active means protection mostly above about 24%, no sharp cut-off; inactive means mostly below about 26%
PostGolgi ctrl: inhibits growth of the yeast control strain | efflux-deficient yeast background strain, growth absorbance A615, 16 h | inhibition, % at 10 µM | 98,000 tested, 5% active | AID 738
MT1-MMP txn act: MT1-MMP promoter transcription activation; HT1080 MT1-MMP promoter luciferase reporter, luminescence, overnight; active compounds read high; activation factor at 10 µM; 86,000 tested, 0.16% active;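 active means activation factor of at least 2 for MT1-MMP transcription at 10 µM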
PostGolgi yeast: growth inhibition of a yeast mutant, post-Golgi transport screen. inhibition, % at 10 µM. post-Golgi transport phenotypic cell assay. 98,000 tested, 0.9% active;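 further: yeast cells grown in 1536-well plates; yeast grown about 18 h at 30C before absorbance read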
* marks the source's active call; other numbers are inactive results; . = no result shown; ! = not active in a repeat. Unless noted, no stated cut-off is given here; in the data, active means inhibition above about 30%; inactive means the rest.

SMILES	Measles CPE	PostGolgi ctrl	MT1-MMP txn act	PostGolgi yeast
O=C1C2CCCN2C(=O)N1CCCCN1CCN(c2ccc(F)cc2)CC1 (centres undefined)	19.0	.	.	.
CCCCc1nc(NCCNC(=O)c2ccccc2)c(C#N)c2c1CSC(C)(C)C2	19.0	98.5*	1.2	15.4
CC(C)Sc1nc(N2CCOCC2)c2c3c(sc2n1)COC(C)(C)C3	6.4	43.5*	.	-2.7
CCCCCCOc1ccc(NC(=O)CC2C(=O)N(CC)C(=S)N2Cc2ccco2)cc1 (centres undefined)	14.8	.	.	.
O=C(CN1CCN(S(=O)(=O)c2ccccc2)CC1)Nc1ccc2c(c1)CCC2	3.3	.	.	.
COc1ccc(Cl)cc1NC(=O)CN(C)C(C)C(=O)NCC1CCCCC1 (centres undefined)	6.2	19.6	1.1	1.0
CCS(=O)(=O)c1nc(S(=O)(=O)c2ccc(Cl)cc2)c(N2CCc3ccccc3C2)s1	2.1	.	.	.
CC1(C)CC(=O)C2=C(C1)c1c(ccc3ccccc13)NC2c1ccc(Br)o1 (centres undefined)	14.8	69.3*	0.9	13.7
CCOc1ccc(NC(=S)Nc2ccc(OCc3ccccc3)cc2)cc1	43.6*	.	.	.
Cc1ccc(NC(=O)C2CCN(S(=O)(=O)c3c(C)n[nH]c3C)CC2)nc1	4.8	35.4*	1.1	0.3
CC1(c2cnc(Nc3ccccc3)s2)CCC(=O)O1 (centres undefined)	7.9	38.6*	1.6	-4.7
CC(=O)NS(=O)(=O)c1ccc(NC(=O)C(Sc2ccccc2)c2ccccc2)cc1 (centres undefined)	17.0	5.7	.	-11.5
CC(=O)N1CCC(=NNS(=O)(=O)c2cccc([N+](=O)[O-])c2)CC1	14.2	7.2	.	2.7
Cc1ccc(NC(=O)C2CCN(S(=O)(=O)c3cccc4cccnc34)CC2)nc1	4.6	32.1*	1.1	3.3
C/C(=N/NC(=O)c1ccoc1C)c1ccc(NC(=O)c2ccncc2)cc1	7.3	.	.	.
COc1ccc(NS(=O)(=O)c2ccc3oc4ccccc4c3c2)cn1	17.1	47.0*	1.1	-3.1
CCCNC(=O)NC(=O)CSc1nc2cc(C(=O)OC)ccc2c(=O)n1-c1ccccc1	26.0*	3.0	.	18.4
CCn1c(/C=C/c2ccccc2)nc2ccccc21	9.7	13.3	.	3.9
COCCNC(=O)c1ccc(NC(C)=O)cc1	51.8*	5.1	1.1	-6.9
CC1CCCC(C)N1c1nnc(NC(=O)c2cc(-c3ccc(Br)cc3)on2)s1 (centres undefined)	2.6	30.9*	.	4.2
CCOC(=O)N1CCN(C(=O)CN(c2cccc(C(F)(F)F)c2)S(=O)(=O)c2ccccc2)CC1	12.0	9.3	1.1	-4.1
COC(=O)C1=C(C)NC(C)=C(C(=O)OC)C1c1ccc(OC(=O)c2oc3ccccc3c2C)c(OC)c1	12.9	.	.	.
CCSc1nnc(NC(=O)/C=C/c2ccc3c(c2)OCO3)s1	3.1	.	.	.
Cc1nccn1-c1cc(C(C)(C)C)nc2c(-c3ccccc3)cnn12	5.5	.	.	.
O=C(CSc1nnnn1-c1cccc2ccccc12)N1CCOCC1	36.2*	3.5	1.1	-5.1
SMILES	Measles CPE	PostGolgi ctrl	MT1-MMP txn act	PostGolgi yeast
Fc1ccc(NCc2nnc(SCc3nnc(-c4ccccc4)o3)n2Cc2ccccc2)cc1	4.2	29.9	1.1	46.2*
Cc1ccc(CSCCNS(=O)(=O)c2ccccc2)cc1	9.7	.	.	.
COC(=O)c1ccc(C(NC(=O)OCc2ccccc2)/C(C)=C/[C@@H](C)C(=O)NCCN2CCOCC2)cc1 (some centres undefined)	.	.	1	.
O=C(NC(NNc1ccc([N+](=O)[O-])cc1)(C(F)(F)F)C(F)(F)F)c1ccccc1Cl	4.7	44.2*	.	0.8
CCOC(=O)NCc1ccc(Cl)c(Cl)c1	15.7	35.9*	1.2	4.5
Cc1ccc(COn2c(-c3ccc(Cl)cc3Cl)nc3ncccc32)cc1	12.6	63.5*	.	9.1
CCS(=O)(=O)c1ccc(C(=O)Nc2cccc(Cl)c2)c(Cl)c1Cl	2.5	-4.9	.	2.6
CN(C)S(=O)(=O)N(CC(=O)N(Cc1ccccc1)Cc1ccccc1)c1ccccc1	16.0	33.9*	1.2	-5.8
CCCC1C2C(=O)N(c3ccccc3)C(=O)C2ON1c1ccccc1 (centres undefined)	7.9	-7.6	1	-1.0
NC(=O)c1sc2nc(N3CCCCC3)c3c(c2c1N)CCCC3	12.0	43.8*	1	-3.7
Nc1ccc(Sc2cnn(-c3ccccc3)c(=O)c2Cl)cc1	5.8	40.0*	.	8.7
COc1ccc(-c2n[nH]c(C)c2-c2ccc(Cl)cc2)c(O)c1OC	2.6	50.8*	1.1	-0.2
CCOC(=O)C1CCCN(C(=O)CN2C(=O)/C(=C/c3ccc(OC)cc3)Oc3ccccc32)C1 (centres undefined)	7.0	.	.	.
O=C1c2cccc3c(Nc4ccccc4Cl)c([N+](=O)[O-])cc(c23)C(=O)N1CCO	13.6	16.9	.	44.6*
NC(=O)CSc1nc(O)cc(=O)n1-c1ccccc1	11.5	17.4	1.1	-4.7
CCN(CC)c1ccc(NC(=O)c2ccccc2)cc1S(=O)(=O)Nc1ccccc1OC	44.7*	.	.	.
COC(=O)c1sc2nc(N3CCCCC3)c3c(c2c1N)CCCC3	4.8	25.1	1.1	2.0
COc1cc2c(cc1NC(=O)CSc1ccccc1)oc1ccccc12	15.2	.	.	.
Cc1c(Cl)cccc1NC(=O)c1nc(C)n(-c2cc(OC(C)C)c(Cl)cc2Cl)n1	.	30.4*	.	5.8
CCOC(=O)C1=C(C)N(CCCC(=O)NCCn2c(-c3ccccc3)cc(C(=O)OC)c2C)C(=O)NC1c1ccc([N+](=O)[O-])cc1 (centres undefined)	.	.	1.2	.
COc1ccccc1-c1cc2nc(C)c(CCC(=O)NC(C)CCc3ccco3)c(C)n2n1 (centres undefined)	6.2	37.3*	.	1.7
CC(=O)Nc1ccc(S(=O)(=O)N(Cc2ccccc2)C(C)C)cc1	6.6	13.6	1	-1.6
CC1CN(CCCOc2ccccc2[N+](=O)[O-])CC(C)O1 (centres undefined)	8.1	2.2	.	3.5
Cc1cc2oc(=O)cc(Cn3nnc(-c4ccc(Cl)cc4)n3)c2cc1C(C)C	7.1	.	.	.
COCC(=O)OCC(=O)Nc1cc(C(C)(C)C)nn1-c1ccccc1	20.9	11.7	1.2	11.7
SMILES	Measles CPE	PostGolgi ctrl	MT1-MMP txn act	PostGolgi yeast
Cc1sc(NC(=O)c2cccs2)c(C(N)=O)c1C	7.4	37.0*	1.5	6.9
Clc1cc(Cl)cc(C2=NCCC(c3ccccc3)O2)c1 (centres undefined)	26.7	.	.	.
CSc1nnc(-c2sc3cc(Cl)ccc3c2Cl)n1C	4.4	20.2	1.2	4.9
COc1cc2c(cc1NC(=S)NC(=O)/C=C/c1ccc(OC)c(OC)c1)oc1ccccc12	53.4*	.	.	.
O=C(NCc1ccccn1)c1cc(-c2ccc(-c3ccccc3)cc2)nc2ccccc12	50.0*	.	.	.
COc1ccc2c(C=Nc3c(C)n(C)n(-c4ccccc4)c3=O)c(O)n(Cc3ccco3)c(=O)c2c1	17.6	62.8*!	1	-0.6
COc1ccc(C2CC(C(F)(F)F)n3ncc(C(=O)NCC4CCCO4)c3N2)cc1OC (centres undefined)	32.1*	0.4	.	7.9
CCn1c(SCC(=O)N2CCCc3ccccc32)nnc1-c1ccoc1C	26.6	.	1.3	.
CCSc1nnc(NC(=O)NCC(F)(F)F)s1	6.7	-3.9	1.1	45.3*
CCc1nc(NCCCn2ccnc2)c2oc3ccccc3c2n1	1.3	32.5*	1.1	-3.0
CS(=O)(=O)N1CCN(c2nnc(-c3ccccc3)c3ccccc23)CC1	9.3	9.9	1.1	-0.5
COc1ccc(S(=O)(=O)O/N=C2\CCCc3ccccc32)cc1	11.2	-2.1	1.5	13.4
Cc1cccc2cc(C#N)c(NCCCn3ccnc3)nc12	13.0	8.6	1	39.8*
c1cn2c(NC3CCCC3)c(-c3ccc(N4CCOCC4)cc3)nc2cn1	22.3	3.9	1.3	-0.8
CN(C)c1ccc(S(=O)(=O)NCC(=O)OCC(=O)Nc2cc(Cl)cc(Cl)c2)cc1[N+](=O)[O-]	2.1	.	.	.
CC1CN(Cc2ccccc2)c2ccccc2NC1=S (centres undefined)	4.3	.	.	.

From PubChem BioAssay
